Columns and labels:
[1] = molecular target: T1, Ephrin type-B receptor 2 (Homo sapiens) (UniProt P29323); conditions: at 1 µM
T1 sequence (whole entry): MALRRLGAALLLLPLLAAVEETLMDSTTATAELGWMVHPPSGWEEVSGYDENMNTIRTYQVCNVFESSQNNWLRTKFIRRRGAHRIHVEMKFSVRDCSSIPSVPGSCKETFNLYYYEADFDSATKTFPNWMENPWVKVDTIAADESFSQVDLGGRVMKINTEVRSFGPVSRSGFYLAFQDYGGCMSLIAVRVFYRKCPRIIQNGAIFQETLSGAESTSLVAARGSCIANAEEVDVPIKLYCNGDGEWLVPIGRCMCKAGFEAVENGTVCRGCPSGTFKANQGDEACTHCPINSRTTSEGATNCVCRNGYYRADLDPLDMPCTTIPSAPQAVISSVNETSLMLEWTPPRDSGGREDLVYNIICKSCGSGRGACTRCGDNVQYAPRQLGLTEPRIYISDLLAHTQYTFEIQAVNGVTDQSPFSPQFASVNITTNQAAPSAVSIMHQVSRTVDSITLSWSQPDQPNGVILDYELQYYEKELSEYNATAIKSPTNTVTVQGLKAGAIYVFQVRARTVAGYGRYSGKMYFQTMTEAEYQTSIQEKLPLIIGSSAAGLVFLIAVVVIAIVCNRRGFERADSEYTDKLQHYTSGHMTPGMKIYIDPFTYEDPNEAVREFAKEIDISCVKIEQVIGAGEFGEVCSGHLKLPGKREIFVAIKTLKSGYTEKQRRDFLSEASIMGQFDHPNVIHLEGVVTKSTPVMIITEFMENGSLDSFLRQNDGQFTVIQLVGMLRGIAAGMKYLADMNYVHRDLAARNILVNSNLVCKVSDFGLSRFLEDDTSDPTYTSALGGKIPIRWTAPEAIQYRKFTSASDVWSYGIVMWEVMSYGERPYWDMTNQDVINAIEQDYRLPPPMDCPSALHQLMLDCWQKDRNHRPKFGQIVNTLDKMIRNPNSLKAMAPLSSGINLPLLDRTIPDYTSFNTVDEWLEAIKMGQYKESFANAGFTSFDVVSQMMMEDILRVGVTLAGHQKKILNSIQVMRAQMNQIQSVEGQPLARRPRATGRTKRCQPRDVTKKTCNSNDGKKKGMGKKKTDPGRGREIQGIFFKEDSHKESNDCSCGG

[2] = molecular target: T2, Ephrin type-B receptor 3 (Homo sapiens) (UniProt P54753); conditions: at 0.1 µM
T2 sequence (whole entry): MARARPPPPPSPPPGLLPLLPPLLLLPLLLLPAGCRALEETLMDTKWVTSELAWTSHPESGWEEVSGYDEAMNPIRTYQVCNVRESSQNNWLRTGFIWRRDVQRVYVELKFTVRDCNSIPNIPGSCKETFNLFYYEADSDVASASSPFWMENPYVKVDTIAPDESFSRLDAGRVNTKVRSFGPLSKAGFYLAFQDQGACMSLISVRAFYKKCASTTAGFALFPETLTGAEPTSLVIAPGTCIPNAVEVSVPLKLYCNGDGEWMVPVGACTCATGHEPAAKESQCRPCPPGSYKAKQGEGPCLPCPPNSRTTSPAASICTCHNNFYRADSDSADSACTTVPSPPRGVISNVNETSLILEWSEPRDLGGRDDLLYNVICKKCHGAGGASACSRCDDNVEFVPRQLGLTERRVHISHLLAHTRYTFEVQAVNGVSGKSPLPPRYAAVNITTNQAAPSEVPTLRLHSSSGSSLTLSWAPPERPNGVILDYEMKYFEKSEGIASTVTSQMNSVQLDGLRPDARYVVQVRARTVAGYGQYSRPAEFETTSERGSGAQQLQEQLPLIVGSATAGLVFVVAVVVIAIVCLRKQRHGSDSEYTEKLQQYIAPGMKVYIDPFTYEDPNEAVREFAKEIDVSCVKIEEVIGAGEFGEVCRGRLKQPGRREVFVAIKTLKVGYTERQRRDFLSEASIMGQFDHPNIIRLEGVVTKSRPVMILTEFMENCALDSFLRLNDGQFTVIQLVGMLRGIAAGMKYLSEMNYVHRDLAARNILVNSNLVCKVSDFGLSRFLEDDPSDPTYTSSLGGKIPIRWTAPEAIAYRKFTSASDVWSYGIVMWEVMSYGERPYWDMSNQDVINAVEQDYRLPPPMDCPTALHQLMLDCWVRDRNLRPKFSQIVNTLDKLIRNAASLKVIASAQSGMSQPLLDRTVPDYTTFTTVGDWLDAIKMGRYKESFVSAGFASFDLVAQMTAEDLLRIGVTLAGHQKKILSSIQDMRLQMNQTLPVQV

[3] = molecular target: T2, Ephrin type-B receptor 3 (Homo sapiens); conditions: at 1 µM
[4] = molecular target: T3, Ephrin type-B receptor 4 (Homo sapiens) (UniProt P54760); conditions: at 0.1 µM
T3 sequence (whole entry): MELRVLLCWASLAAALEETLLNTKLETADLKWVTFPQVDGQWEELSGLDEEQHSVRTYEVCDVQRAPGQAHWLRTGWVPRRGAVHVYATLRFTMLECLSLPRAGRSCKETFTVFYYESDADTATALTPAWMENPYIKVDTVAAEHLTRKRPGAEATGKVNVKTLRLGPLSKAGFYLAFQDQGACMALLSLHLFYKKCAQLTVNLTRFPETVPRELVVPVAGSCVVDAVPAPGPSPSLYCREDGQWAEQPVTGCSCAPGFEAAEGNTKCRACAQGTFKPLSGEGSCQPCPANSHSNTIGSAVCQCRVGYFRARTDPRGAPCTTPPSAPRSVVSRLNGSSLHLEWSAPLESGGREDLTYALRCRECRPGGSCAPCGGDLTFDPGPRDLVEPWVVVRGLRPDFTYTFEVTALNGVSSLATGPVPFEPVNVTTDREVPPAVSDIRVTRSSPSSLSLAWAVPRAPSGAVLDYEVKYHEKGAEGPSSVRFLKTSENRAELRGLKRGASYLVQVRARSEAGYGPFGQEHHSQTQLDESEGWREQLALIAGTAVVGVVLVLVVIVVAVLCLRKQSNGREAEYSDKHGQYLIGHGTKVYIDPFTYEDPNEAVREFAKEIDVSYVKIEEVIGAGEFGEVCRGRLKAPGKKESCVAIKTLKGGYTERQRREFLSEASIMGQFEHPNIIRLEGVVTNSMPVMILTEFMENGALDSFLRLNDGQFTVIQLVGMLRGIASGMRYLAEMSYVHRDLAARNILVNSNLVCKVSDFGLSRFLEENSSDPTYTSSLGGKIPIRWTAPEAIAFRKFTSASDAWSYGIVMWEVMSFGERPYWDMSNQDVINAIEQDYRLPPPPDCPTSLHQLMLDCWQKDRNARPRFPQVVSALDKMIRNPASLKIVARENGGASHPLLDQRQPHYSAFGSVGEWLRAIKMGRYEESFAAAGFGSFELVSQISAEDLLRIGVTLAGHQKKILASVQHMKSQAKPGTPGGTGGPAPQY

[5] = molecular target: T3, Ephrin type-B receptor 4 (Homo sapiens); conditions: at 1 µM
[6] = molecular target: Receptor tyrosine-protein kinase erbB-2 (Homo sapiens) (UniProt P04626); conditions: at 0.1 µM
[7] = molecular target: Receptor tyrosine-protein kinase erbB-2 (Homo sapiens) (UniProt P04626); conditions: at 1 µM
[8] = molecular target: Receptor tyrosine-protein kinase erbB-4 (Homo sapiens) (UniProt Q15303); conditions: at 0.1 µM
[9] = molecular target: Receptor tyrosine-protein kinase erbB-4 (Homo sapiens) (UniProt Q15303); conditions: at 1 µM
[10] = molecular target: Tyrosine-protein kinase Fer (Homo sapiens) (UniProt P16591); conditions: at 0.1 µM;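 further: reported figures are averaged percent inhibition of FER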
Chain of Tyrosine-protein kinase Fer (Homo sapiens) (P16591 whole entry, looked up): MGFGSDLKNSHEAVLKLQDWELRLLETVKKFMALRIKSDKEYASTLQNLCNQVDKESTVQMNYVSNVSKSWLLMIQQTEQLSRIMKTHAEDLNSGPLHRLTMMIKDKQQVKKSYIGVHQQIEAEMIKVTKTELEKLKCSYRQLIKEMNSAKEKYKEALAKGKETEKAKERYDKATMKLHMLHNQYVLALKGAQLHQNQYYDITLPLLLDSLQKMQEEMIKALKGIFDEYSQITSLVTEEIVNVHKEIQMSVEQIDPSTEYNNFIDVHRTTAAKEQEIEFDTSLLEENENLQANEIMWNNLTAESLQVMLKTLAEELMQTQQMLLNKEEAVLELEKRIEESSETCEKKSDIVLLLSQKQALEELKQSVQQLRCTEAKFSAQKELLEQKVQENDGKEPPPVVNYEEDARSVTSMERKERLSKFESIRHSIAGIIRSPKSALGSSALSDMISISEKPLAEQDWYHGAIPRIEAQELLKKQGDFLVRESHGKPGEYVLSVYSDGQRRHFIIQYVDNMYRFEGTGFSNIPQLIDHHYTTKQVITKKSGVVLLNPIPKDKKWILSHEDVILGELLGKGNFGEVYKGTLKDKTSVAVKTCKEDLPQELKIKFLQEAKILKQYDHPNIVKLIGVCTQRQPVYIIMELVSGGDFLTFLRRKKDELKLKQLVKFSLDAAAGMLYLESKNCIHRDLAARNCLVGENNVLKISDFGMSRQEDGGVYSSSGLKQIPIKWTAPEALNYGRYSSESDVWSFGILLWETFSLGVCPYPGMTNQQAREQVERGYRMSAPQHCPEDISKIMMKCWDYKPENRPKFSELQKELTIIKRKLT

Chain of Receptor tyrosine-protein kinase erbB-2 (Homo sapiens) (P04626 whole entry): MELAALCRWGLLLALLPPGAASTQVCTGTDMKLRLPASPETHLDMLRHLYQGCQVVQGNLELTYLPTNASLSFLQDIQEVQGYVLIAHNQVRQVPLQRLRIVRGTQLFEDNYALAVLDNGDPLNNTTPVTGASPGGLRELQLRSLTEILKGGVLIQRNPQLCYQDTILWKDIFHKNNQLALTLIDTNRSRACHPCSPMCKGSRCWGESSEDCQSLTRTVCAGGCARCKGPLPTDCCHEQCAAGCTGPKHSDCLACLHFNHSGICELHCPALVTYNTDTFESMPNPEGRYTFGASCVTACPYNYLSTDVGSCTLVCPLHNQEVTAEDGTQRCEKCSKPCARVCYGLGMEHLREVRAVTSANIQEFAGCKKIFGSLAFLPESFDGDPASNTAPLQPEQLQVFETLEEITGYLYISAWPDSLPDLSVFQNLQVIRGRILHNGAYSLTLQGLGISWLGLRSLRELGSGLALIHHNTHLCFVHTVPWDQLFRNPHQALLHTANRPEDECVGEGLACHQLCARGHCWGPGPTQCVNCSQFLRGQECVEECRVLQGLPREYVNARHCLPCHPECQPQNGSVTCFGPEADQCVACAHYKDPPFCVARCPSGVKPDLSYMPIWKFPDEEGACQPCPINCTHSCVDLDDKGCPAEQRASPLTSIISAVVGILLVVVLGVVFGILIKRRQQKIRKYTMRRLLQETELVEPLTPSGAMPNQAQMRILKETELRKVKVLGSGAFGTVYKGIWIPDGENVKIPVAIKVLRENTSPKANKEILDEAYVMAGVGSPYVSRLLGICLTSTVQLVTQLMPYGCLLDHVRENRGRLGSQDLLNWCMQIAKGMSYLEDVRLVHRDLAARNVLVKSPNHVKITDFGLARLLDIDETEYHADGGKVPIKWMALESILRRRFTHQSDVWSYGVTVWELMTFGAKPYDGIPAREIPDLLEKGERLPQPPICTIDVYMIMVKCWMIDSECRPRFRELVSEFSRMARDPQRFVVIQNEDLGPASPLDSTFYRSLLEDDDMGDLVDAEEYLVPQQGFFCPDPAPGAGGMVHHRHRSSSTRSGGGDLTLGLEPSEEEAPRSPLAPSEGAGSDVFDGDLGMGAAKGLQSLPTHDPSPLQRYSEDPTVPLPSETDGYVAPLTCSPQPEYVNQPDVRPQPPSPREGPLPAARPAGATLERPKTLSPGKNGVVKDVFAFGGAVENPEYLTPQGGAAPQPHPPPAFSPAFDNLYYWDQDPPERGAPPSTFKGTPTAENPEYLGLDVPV
Chain of Receptor tyrosine-protein kinase erbB-4 (Homo sapiens) (Q15303 whole entry): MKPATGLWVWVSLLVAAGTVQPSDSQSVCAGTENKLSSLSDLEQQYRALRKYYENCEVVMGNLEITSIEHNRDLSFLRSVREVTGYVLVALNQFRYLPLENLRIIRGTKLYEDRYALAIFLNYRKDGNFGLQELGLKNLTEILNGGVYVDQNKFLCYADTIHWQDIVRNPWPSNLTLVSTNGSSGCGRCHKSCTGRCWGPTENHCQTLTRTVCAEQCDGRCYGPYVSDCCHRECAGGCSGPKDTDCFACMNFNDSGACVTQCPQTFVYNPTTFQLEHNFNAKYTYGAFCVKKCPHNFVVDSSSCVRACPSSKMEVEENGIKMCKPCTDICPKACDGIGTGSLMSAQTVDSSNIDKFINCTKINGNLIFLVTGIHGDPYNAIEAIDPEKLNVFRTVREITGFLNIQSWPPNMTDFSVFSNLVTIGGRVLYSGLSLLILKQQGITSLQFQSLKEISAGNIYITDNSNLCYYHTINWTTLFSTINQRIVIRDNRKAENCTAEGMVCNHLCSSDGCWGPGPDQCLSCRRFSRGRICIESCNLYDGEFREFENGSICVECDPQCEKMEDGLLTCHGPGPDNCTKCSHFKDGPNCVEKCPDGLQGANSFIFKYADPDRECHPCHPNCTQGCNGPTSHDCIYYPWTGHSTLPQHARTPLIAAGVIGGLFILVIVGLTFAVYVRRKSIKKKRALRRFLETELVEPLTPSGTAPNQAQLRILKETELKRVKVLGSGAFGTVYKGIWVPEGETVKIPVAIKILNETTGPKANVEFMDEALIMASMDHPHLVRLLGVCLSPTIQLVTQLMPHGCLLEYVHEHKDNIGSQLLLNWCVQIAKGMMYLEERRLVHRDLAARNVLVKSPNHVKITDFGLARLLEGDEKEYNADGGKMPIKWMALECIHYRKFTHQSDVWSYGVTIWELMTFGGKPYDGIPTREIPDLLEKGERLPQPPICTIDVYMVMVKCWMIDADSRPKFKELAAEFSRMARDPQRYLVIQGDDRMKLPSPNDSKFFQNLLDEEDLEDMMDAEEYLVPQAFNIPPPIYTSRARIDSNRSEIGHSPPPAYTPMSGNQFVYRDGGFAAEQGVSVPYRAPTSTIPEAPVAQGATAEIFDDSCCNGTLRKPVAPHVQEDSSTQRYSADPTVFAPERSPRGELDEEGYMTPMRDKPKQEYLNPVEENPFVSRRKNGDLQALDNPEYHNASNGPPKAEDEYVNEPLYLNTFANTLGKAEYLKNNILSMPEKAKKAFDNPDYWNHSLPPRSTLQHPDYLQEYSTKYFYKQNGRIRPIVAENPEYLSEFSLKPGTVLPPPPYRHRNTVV

SMILES	inhibition [1] [%]	inhibition [2] [%]	inhibition [3] [%]	inhibition [4] [%]	inhibition [5] [%]	inhibition [6] [%]	inhibition [7] [%]	inhibition [8] [%]	inhibition [9] [%]	inhibition [10] [%]
CCN(CC)Cc1ccc(Nc2nccc(-c3cnn4ncccc34)n2)cc1	27.2	-0.97	0.55	1.62	8.4	3.58	3.96	1.52	5.17	3.88
CCc1cccc(CC)c1/C=C/c1cncc(C(=O)NC)c1	11.1	3.73	2.63	1.12	1.84	0.13	-1.35	12.1	14.1	1.86
COc1cccc(-n2cnc3c(N/N=C/c4ccncc4)ncnc32)c1	16.2	-8.69	-4.51	-2.1	0.65	0.94	7.49	-3.73	2.45	4.18
O=C(Nc1ccc(Oc2ccc3[nH]c(NC(=O)c4ccccc4)nc3c2)cc1)Nc1cc(C(F)(F)F)ccc1F	61.8	5.05	8.33	3.63	27.5	2.77	4.41	6.9	9.12	1.59
FC(F)(F)c1cccc(Nc2nccc(-c3cnn4nc(-c5ccccc5)ccc34)n2)c1	6.85	5.37	2.32	-0.91	0.74	2.98	2.21	7	8.48	-2.66
Nc1nccc(-c2c(-c3ccc(F)cc3)ncn2C2CCC(O)CC2)n1 (stereo not given)	35.9	1.08	32.1	2.5	14.7	-3.17	4.64	6.79	45.9	5.39
CN(C)c1ccc2c(c1)/C(=C/Nc1ccc(S(N)(=O)=O)cc1)C(=O)N2	5.77	4.11	1.83	2.11	3.08	0.32	3.44	4.88	7.65	2.36
COc1cc(Nc2ncc(-c3ccccc3)o2)cc(OC)c1OC	5.83	-5.87	-2.19	1.05	3.25	0.87	-1.74	-4.19	-2.66	-1.48

Reference: ChEMBL document CHEMBL1961873, “Compounds: GSK PKIS; Assays: Nanosyn kinase panel” (2012)
